The target in test [1] is Estrogen-related receptor gamma (Homo sapiens) (UniProt P62508). Kind of test: ATG_ERRg_TRANS: Attagene TRANS-FACTORIAL HepG2 Assay for human Estrogen-Related Receptor gamma (ERRg) (AID 2282977; active means hit-call score of the fitted dose curve at least 0.9, where 1 is the maximum;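 further: hits increase reporter signal over DMSO so potencies reflect activators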). To be noted: HepG2 Attagene TRANS reporter, ERRg transactivation. The method, boiled down: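 Transient HepG2 transfectants, 24 h compound exposure, GAL4-UAS reporter mRNA by RT-PCR/6-FAM labelling/capillary electrophoresis; positive direction vs DMSO.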
Estrogen-related receptor gamma (Homo sapiens), sequence (P62508 whole entry, looked up, the tested form may be a part): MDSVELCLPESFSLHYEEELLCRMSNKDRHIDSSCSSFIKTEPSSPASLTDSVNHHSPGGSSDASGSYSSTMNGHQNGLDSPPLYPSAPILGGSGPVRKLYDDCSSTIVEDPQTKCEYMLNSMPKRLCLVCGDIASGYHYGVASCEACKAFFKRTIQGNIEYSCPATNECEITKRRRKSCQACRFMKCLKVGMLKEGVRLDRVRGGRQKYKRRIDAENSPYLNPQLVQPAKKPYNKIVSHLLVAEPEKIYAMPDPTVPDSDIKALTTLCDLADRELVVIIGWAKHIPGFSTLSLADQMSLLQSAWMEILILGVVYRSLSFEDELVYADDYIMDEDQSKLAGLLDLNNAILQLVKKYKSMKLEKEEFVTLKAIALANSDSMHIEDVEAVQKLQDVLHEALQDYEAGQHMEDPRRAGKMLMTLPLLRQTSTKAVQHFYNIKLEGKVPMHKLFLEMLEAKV

In test [2] the target is Glucocorticoid receptor (Homo sapiens) (UniProt P04150). The experiment in a line: ATG_GR_TRANS: Attagene TRANS-FACTORIAL HepG2 Assay for human Glucocorticoid Receptor (GR) (AID 2282978; active means hit-call score of the fitted dose curve at least 0.9, where 1 is the maximum;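 further: activators score as hits since higher reporter transcript over DMSO is fitted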). To be noted: HepG2 Attagene TRANS GR reporter, mRNA transcription. The method, boiled down:
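HepG2 transient transfection, multiple reporter units, GAL4-UAS under NR-GAL4 chimera control. 24 h treatment. Reporter mRNA by RT-PCR/CE fluorescence, DMSO as negative control.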

Test [3] concerns the target Bile acid receptor (Homo sapiens) (UniProt Q96RI1). The experiment in a line: ATG_FXR_TRANS: Attagene TRANS-FACTORIAL HepG2 Assay for Farnesoid X Receptor (FXR) (AID 2282979; active means hit-call score of the fitted dose curve at least 0.9, where 1 is the maximum;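 further: hits raise reporter mRNA above DMSO so AC50 marks FXR activation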). The conditions noted are these: HepG2 Attagene TRANS FXR-GAL4 reporter transcription. In a few lines: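 HepG2 cells were transiently transfected with GAL4-UAS reporters driven by chimeric NR-Gal4 proteins and dosed for 24 h. Reporter mRNA was quantified by RT-PCR, fluorescent labelling, HpaI digestion and capillary electrophoresis, with gain of signal scored versus DMSO.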

The target in test [4] is Oxysterols receptor LXR-alpha (Homo sapiens) (UniProt Q13133). Kind of test: ATG_LXRa_TRANS: Attagene TRANS-FACTORIAL HepG2 Assay for human Liver X Receptor alpha (LXRa) (AID 2282980; active means hit-call score of the fitted dose curve at least 0.9, where 1 is the maximum). The conditions noted are these: HepG2 Attagene TRANS reporter, LXRa transactivation. The method, boiled down: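 HepG2 cells transiently transfected with GAL4-UAS reporter units for chimeric NR-Gal4 proteins, exposed to chemicals for 24 h. Reporter mRNA quantified by RT-PCR and capillary electrophoresis; gain of signal fitted relative to DMSO.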
Oxysterols receptor LXR-alpha (Homo sapiens), sequence (Q13133 whole entry, looked up, the tested form may be a part): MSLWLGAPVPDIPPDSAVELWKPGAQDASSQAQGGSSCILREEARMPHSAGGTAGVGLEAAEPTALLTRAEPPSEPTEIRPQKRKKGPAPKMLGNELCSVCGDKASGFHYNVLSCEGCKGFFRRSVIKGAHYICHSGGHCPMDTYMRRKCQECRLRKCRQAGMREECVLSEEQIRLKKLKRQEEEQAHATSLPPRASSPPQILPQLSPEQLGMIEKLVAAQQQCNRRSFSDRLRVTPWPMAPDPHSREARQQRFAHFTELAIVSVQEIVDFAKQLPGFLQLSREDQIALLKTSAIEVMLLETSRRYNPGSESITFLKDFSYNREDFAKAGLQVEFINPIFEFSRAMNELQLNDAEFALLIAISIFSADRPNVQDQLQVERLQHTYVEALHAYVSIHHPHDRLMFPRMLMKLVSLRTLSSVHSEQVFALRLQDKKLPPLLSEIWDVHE

In test [5] the target is Oxysterols receptor LXR-beta (Homo sapiens) (UniProt P55055). Kind of test: ATG_LXRb_TRANS: Attagene TRANS-FACTORIAL HepG2 Assay for human Liver X Receptor beta (LXRb) (AID 2282981; active means hit-call score of the fitted dose curve at least 0.9, where 1 is the maximum). To be noted: HepG2 Attagene TRANS GAL4-LXRb reporter, mRNA. In a few lines: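 HepG2 cells transiently transfected with multiple reporter transcription units carrying chimeric NR-Gal4 proteins acting on GAL4-UAS reporters; compound exposure 24 h. Reporter mRNA quantified by RT-PCR, 6-FAM labelling, HpaI digestion and capillary electrophoresis; gain of signal versus DMSO.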
Oxysterols receptor LXR-beta (Homo sapiens), sequence (P55055 whole entry, looked up, the tested form may be a part): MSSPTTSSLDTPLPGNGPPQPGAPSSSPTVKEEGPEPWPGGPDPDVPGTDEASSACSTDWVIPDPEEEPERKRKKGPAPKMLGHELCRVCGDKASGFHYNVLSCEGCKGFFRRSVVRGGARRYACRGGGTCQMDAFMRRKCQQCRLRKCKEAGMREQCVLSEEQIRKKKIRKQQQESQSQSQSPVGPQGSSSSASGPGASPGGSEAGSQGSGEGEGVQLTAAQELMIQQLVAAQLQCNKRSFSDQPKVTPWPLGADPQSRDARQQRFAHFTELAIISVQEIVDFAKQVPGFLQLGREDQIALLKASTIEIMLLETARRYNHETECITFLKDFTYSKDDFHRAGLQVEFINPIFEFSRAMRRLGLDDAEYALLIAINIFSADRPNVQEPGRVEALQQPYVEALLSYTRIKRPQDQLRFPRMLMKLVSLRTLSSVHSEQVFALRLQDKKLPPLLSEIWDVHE

Test [6] has as its target Nuclear receptor subfamily 4 group A member 2 (Homo sapiens) (UniProt P43354). Kind of test: ATG_NURR1_TRANS: Attagene TRANS-FACTORIAL HepG2 Assay for human Nuclear Receptor Related Protein 1 (NURR1) (AID 2282985; active means hit-call score of the fitted dose curve at least 0.9, where 1 is the maximum). To be noted: HepG2 Attagene TRANS reporter, mRNA readout. The method, boiled down: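 HepG2 cells transiently transfected with GAL4-UAS reporter units and chimeric NR-Gal4 constructs; chemical exposure 24 h. Reporter mRNA quantified by RT-PCR, fluorescent labelling and capillary electrophoresis; gain of signal fitted relative to DMSO baseline.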

Test [7] has as its target Transcriptional activator Myb (Homo sapiens) (UniProt P10242). The experiment in a line: ATG_Myb_CIS: Attagene CIS-FACTORIAL HepG2 Assay for human Myeloblastosis (Myb) Proto-Oncogene Transcription Factor (AID 2282986). To be noted: HepG2 Attagene CIS-FACTORIAL Myb reporter transcription; actives raise or lower the signal. In a few lines:
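Multiplexed cis-reporter system in HepG2: transient transfection, 24 h treatment, mRNA readout by RT-PCR and capillary electrophoresis. Both increases and decreases are scored versus DMSO negative control.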

The target in test [8] is Nuclear respiratory factor 1 (Homo sapiens) (UniProt Q16656). Kind of test: ATG_NRF1_CIS: Attagene CIS-FACTORIAL HepG2 Assay for human Nuclear Respiratory Factor 1 (NRF1) Orphan Gene (AID 2282987). The conditions noted are these: HepG2 NRF1 cis-element reporter, Attagene multiplex; actives raise or lower the signal. In a few lines: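 Endogenous factor activity was captured via cis-element-driven reporter transcripts in HepG2 cells. Following 24 h chemical treatment, transcripts were quantified by RT-PCR and capillary electrophoresis.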
Nuclear respiratory factor 1 (Homo sapiens), sequence (Q16656 whole entry, looked up): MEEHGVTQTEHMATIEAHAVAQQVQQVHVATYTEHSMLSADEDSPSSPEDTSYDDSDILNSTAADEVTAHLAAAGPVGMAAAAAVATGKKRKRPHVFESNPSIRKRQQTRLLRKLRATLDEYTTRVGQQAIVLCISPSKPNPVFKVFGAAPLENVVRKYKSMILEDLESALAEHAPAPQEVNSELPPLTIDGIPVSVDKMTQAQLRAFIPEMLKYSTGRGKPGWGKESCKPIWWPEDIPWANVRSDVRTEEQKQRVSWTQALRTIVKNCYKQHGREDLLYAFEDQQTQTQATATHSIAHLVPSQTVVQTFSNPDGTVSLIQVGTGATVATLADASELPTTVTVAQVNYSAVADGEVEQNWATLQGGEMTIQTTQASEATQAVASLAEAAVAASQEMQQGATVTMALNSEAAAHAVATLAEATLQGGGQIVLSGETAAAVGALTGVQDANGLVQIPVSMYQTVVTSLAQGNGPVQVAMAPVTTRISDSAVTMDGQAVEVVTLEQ

Test [9] is described as follows: ATG_NFI_CIS: Attagene CIS-FACTORIAL HepG2 Assay for human Nuclear Factor I (NFI) (AID 2282989). To be noted: HepG2 cis-regulatory reporter, NFI response element transcription; actives raise or lower the signal. The method, boiled down: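 After transient transfection of HepG2 with cis-promoter reporter constructs and 24 h dosing, RNA is reverse-transcribed, amplified, 6-FAM end-labelled and HpaI-digested before capillary analysis. Bidirectional curve fitting against DMSO.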

In test [10] the target is Myc proto-oncogene protein (Homo sapiens) (UniProt P01106). Kind of test: ATG_Myc_CIS: Attagene CIS-FACTORIAL HepG2 Assay for human Myelocytomatosis (Myc) Proto-Oncogene Transcription Factor (AID 2282990). To be noted: HepG2, Attagene cis-reporter transcription factor activity; actives raise or lower the signal. The method, boiled down:
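HepG2 cells transiently transfected with multiple cis-promoter-driven reporter transcription units, so endogenous TF activity is read. After 24 h compound exposure, reporter mRNA was quantified by RT-PCR, 6-FAM labelling, HpaI digestion and capillary electrophoresis; bidirectional fit versus DMSO.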

A short description of test [11]: ATG_NF_kB_CIS: Attagene CIS-FACTORIAL HepG2 Assay for human Nuclear Factor Kappa B (NF-kB) (AID 2282991). To be noted: HepG2 Attagene cis-factorial NF-kB reporter mRNA; actives raise or lower the signal. The method, boiled down:
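After 24 h compound incubation, transfected HepG2 cells yield total RNA; reporter cDNA is PCR-amplified, end-labelled with 6-FAM, HpaI-digested and analysed on a genetic analyser. Endogenous factor activity, DMSO-referenced bidirectional fit.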

Test [12] is described as follows: ATG_NRF2_ARE_CIS: Attagene CIS-FACTORIAL HepG2 Assay for human Nuclear Factor Erythroid 2 Related Factor 2 (NFR2) response to Antioxidant Response Elements (ARE) (AID 2282992). To be noted: HepG2 Attagene ARE/NRF2 reporter, transcription factor activity; actives raise or lower the signal. In a few lines:
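Cis-factorial assay: transfected HepG2 reporter library, 24 h dosing, mRNA readout via RT-PCR/CE; DMSO-referenced bidirectional analysis.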

Test [13] is described as follows: ATG_Oct_MLP_CIS: Attagene CIS-FACTORIAL HepG2 Assay for human Octamer-Binding Transcription Factor (Oct) (AID 2282993). To be noted: HepG2 Attagene cis-factorial Oct reporter, mRNA; actives raise or lower the signal. The method, boiled down: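 Cells of the HepG2 line express promoter-controlled reporter sequences whose mRNA levels, after 24 h treatment, are measured by RT-PCR and capillary electrophoresis. Increases and decreases are scored relative to DMSO.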

Test [14] addresses Cellular tumor antigen p53 (Homo sapiens) (UniProt P04637). Kind of test: ATG_p53_CIS: Attagene CIS-FACTORIAL HepG2 Assay for human p53 Transcription Factor (AID 2282994). The conditions noted are these: HepG2 p53 cis-element reporter, Attagene mRNA; actives raise or lower the signal. The method, boiled down:
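Using HepG2 hepatoma cells carrying cis-acting multiplexed reporters, mRNA induction is detected after a 24 h exposure. Gain- and loss-of-signal responses are fitted relative to DMSO-treated cells.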

Test [15] can be described thus: ATG_M_06_TRANS: Attagene TRANS-FACTORIAL HepG2 Assay for M06 Transcription Factor (Internal Marker) (AID 2282983; active means hit-call score of the fitted dose curve at least 0.9, where 1 is the maximum;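 further: reporter transcript level by RT-PCR then capillary electrophoresis fluorescence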). The conditions noted are these: HepG2 Attagene TRANS M06 internal marker reporter. In a few lines:
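HepG2 cells transiently transfected with GAL4-UAS multiple reporter units, dosed 24 h. Reporter RNA reverse-transcribed, PCR-amplified, 6-FAM-labeled, HpaI-digested and quantified by capillary electrophoresis; this internal-marker signal fitted upward relative to DMSO.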

Test [16] can be described thus: ATG_M_32_TRANS: Attagene TRANS-FACTORIAL HepG2 Assay for M32 Transcription Factor (Internal Marker) (AID 2282984; active means hit-call score of the fitted dose curve at least 0.9, where 1 is the maximum;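 further: transcript level of a background control reporter unit measured by RT-PCR and capillary electrophoresis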). To be noted: HepG2 Attagene TRANS M32 internal marker reporter. In a few lines:
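HepG2 cells transiently transfected with multiple GAL4-UAS reporter transcription units, dosed for 24 hours; reporter mRNA quantified by RT-PCR, 6-FAM primer extension, HpaI digestion and capillary electrophoresis. Gain-of-signal fitted versus DMSO baseline; internal background-control marker.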

Test [17] has as its target Hepatocyte nuclear factor 4-alpha (Homo sapiens) (UniProt P41235). The experiment in a line: ATG_HNF4a_TRANS: Attagene TRANS-FACTORIAL HepG2 Assay for human Hepatocyte Nuclear Factor 4 alpha (HNF4a) (AID 2282982; active means hit-call score of the fitted dose curve at least 0.9, where 1 is the maximum). The conditions noted are these: HepG2 HNF4a transactivation reporter, mRNA readout. In a few lines:
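HepG2 cells transiently transfected with multiplexed GAL4-UAS reporter units responsive to chimeric NR-GAL4 proteins; compound exposure 24 h. Reporter mRNA quantified by RT-PCR, 6-FAM labelling, HpaI digestion and capillary electrophoresis; gain of signal versus DMSO baseline.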

Test [18] in a line: BSK_3C_TissueFactor: BioMAP Diversity Plus: 3C Assay for Tissue Factor Biomarker Activity (AID 2282997). The conditions noted are these: BioMAP 3C HUVEC, tissue factor biomarker readout; actives raise or lower the signal. The method, boiled down:
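HUVEC were treated 24 h, then surface tissue factor measured by ELISA and fitted bidirectionally against DMSO. Parallel SRB total-protein staining assessed overt cytotoxicity at the same time point.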

Test [19] in a line: BSK_3C_uPAR: BioMAP Diversity Plus: 3C Assay for Urokinase-type plasminogen activator receptor (uPAR) Biomarker Activity (AID 2282998). To be noted: BioMAP 3C HUVEC, uPAR biomarker ELISA; actives raise or lower the signal. The method, boiled down: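 Endothelial primary cells of human umbilical vein origin received test chemical; 24 h later uPAR was assayed by ELISA. Fitting was bidirectional, DMSO as negative control.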

A short description of test [20]: BSK_3C_VCAM1: BioMAP Diversity Plus: 3C Assay for Vascular cell adhesion molecule 1 (VCAM1) Biomarker Activity (AID 2282999). To be noted: BioMAP 3C HUVEC, VCAM1 ELISA, cytokine-stimulated; actives raise or lower the signal. The method, boiled down: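 Human umbilical vein endothelial cells were dosed with compound for 24 h, after which cell-surface VCAM-1 was quantified by ELISA. Bidirectional curve fitting used DMSO as negative control and activity baseline.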
(ELISA stands for enzyme-linked immunosorbent assay.)

Each structure is given as a SMILES string. “And” between values parts separate entries of the source, which are not always exact repeats. Equal values may be shown once. Records with an inconclusive call do not appear. The source made the active and inactive calls. How the source made its calls, unless noted: active means hit-call score of the fitted dose curve at least 0.9, where 1 is the maximum; inactive means score below 0.9.

Myc proto-oncogene protein (Homo sapiens), sequence (P01106 whole entry, looked up): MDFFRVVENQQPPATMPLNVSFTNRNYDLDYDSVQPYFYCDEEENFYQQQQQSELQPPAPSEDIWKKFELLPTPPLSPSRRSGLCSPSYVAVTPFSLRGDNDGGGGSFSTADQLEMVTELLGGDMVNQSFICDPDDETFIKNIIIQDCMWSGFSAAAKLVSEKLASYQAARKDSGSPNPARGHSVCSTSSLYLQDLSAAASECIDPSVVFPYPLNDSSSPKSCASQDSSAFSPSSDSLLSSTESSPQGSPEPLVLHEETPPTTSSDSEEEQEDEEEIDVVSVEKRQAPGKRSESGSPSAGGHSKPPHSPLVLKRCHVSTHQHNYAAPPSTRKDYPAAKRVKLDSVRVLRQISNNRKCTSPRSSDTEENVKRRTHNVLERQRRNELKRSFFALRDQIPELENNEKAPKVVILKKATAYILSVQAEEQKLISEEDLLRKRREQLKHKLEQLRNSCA
Nuclear receptor subfamily 4 group A member 2 (Homo sapiens), sequence (P43354 whole entry, looked up, the tested form may be a part): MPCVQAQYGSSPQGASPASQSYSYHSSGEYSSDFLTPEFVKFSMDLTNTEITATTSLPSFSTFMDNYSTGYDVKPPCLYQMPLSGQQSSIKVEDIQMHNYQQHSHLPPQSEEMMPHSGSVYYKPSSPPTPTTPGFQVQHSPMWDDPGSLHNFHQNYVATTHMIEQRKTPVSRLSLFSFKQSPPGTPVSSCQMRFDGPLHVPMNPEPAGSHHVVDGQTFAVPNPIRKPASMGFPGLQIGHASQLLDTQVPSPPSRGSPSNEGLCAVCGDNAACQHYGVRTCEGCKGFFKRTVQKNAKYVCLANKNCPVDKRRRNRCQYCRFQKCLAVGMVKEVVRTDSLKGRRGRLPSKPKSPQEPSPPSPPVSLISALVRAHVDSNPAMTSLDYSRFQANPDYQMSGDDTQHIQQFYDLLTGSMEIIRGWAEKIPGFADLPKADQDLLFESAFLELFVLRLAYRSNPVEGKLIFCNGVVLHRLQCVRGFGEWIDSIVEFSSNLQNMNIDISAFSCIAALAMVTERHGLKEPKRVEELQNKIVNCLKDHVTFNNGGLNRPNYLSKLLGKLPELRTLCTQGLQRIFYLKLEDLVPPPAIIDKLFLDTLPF
Cellular tumor antigen p53 (Homo sapiens), sequence (P04637 whole entry, looked up): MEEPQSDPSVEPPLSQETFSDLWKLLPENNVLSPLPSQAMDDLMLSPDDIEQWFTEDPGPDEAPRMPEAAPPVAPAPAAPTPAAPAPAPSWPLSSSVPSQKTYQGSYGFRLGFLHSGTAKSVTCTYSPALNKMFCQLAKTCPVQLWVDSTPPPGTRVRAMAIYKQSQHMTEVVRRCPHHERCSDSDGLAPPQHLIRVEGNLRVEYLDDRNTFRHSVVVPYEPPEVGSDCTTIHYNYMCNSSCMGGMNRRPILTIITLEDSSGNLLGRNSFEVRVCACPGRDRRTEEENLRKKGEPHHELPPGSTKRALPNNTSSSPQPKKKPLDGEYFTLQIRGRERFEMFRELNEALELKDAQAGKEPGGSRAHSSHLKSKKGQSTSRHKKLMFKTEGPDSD
Transcriptional activator Myb (Homo sapiens), sequence (P10242 whole entry, looked up): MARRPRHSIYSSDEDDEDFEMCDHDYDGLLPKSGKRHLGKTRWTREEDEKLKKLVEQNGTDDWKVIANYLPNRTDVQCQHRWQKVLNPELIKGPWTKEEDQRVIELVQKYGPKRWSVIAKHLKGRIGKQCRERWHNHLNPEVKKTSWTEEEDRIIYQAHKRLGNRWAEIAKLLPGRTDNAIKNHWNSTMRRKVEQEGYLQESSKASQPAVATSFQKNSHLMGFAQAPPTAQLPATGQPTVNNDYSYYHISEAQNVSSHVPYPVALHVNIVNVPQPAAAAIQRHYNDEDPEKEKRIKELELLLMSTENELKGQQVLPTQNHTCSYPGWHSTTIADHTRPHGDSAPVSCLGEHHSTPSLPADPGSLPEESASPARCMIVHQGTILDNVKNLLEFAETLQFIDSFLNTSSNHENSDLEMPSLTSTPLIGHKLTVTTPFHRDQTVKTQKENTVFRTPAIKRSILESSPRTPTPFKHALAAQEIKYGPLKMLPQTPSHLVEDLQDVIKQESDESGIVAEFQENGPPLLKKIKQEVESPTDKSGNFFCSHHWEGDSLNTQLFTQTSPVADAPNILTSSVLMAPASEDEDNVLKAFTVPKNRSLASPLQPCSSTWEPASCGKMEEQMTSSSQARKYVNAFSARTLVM
Glucocorticoid receptor (Homo sapiens), sequence (P04150 whole entry, looked up, the tested form may be a part): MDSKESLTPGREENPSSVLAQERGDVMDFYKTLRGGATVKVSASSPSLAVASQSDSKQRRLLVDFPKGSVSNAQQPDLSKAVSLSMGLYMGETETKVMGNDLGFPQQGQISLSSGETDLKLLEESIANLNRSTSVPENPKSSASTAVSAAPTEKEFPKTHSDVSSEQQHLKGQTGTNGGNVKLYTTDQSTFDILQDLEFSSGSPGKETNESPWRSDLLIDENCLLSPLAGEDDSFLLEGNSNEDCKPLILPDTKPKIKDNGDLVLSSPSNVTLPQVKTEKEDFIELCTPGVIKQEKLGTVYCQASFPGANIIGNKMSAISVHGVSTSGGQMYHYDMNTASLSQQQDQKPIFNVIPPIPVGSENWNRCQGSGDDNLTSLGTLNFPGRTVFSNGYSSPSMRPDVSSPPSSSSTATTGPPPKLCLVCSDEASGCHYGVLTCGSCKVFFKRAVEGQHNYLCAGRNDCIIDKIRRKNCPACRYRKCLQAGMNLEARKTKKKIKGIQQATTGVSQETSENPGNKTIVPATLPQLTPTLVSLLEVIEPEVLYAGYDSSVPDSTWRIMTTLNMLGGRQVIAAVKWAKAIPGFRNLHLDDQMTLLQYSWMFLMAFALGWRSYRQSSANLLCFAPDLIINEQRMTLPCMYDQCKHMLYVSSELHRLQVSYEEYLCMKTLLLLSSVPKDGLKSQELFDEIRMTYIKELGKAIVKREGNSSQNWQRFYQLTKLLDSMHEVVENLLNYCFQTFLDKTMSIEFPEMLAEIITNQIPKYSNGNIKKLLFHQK

Take `Cc1ccc2c(c1)OCC(=O)CO2`: the compound was classed as inactive in [1], in test [2], in test [3], in test [4], in test [5] and in test [6]. The outcome in [7], in [8], in test [9], in test [10], in test [11] and in test [12] was inactive. Also, the result in test [13] and in test [14] was inactive.

What is called AC50 is the concentration giving half of the maximal activity seen. With `CN1CN(C)CN(C)C1`, the call in test [1], in test [5], in test [15], in [16], in [6] and in test [7] was inactive. Besides, the compound was called inactive in test [8], in test [9], in [10], in test [11], in [12] and in test [14]. Moreover, the concentration at half-maximal activity (AC50) in [13] was 165 µM (active).

For `CCOC(=O)C1CC(=O)C(=C(O)C2CC2)C(=O)C1` (stereo not drawn), the call in [1], in [5], in [15], in [7], in test [8] and in test [9] was inactive. In addition, the outcome in test [10], in [11], in test [12], in test [13] and in test [14] was inactive.

With `OCCCC(F)(F)C(F)(F)C(F)(F)C(F)(F)C(F)(F)C(F)(F)C(F)(F)C(F)(F)F`, the result in test [1], in [2], in test [3], in test [4], in test [5] and in test [17] was inactive. For the same compound, the compound was classed as inactive in test [15], in [16], in test [7], in [8], in [9] and in test [10]. Besides, the result in [11], in test [12] and in test [13] was inactive. Moreover, the AC50 in test [6] is 7.38 µM (active); in [14], 30.7 µM (active); in test [18], 13.1 µM (active) and 26.1 µM (active); in [19], 19.6 µM (active) and 42.2 µM (active); in test [20], 39.9 µM (active) and 46 µM (active).

(Values after PubChem BioAssay (EPA / NIEHS).)
